According to the supplement of paper PMC6555819:

Key:
Assay in all cases: PBM binding z-score (relative to random genomic background probes); higher = stronger binding; sequences stand for … in GC…GCGATTGACAGCGTAGAATGAAGG
[1] = test system: PPARg:RXRa DBDmut IVT, anti-RXR (DBD mutation: RXRa K156A/R161A, NR concentration 270 nM, RXRa partner concentration 90 nM)
Procedure, shortened: (§1)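 Binding z-scores were set against random background probes. The data came from custom Agilent 4×180K protein-binding microarrays carrying double-stranded probes with 34-nt variable regions, incubated 1 h with ligand-free nuclear receptor dimers. Partner-specific antibodies detected binding, and scanned fluorescence was regression-normalized.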

[2] = test system: PPARg:RXRa IVT, anti-PPARg (NR concentration 270 nM, RXRa partner concentration 90 nM)
Procedure, shortened: as §1

[3] = test system: PPARg DBDmut:RXRa IVT, anti-PPARg (DBD mutation: PPARg1 K132A/R137A, NR concentration 270 nM, RXRa partner concentration 90 nM)
Procedure, shortened: as §1

[4] = test system: PPARg DBDmut IVT, anti-PPARg (DBD mutation: PPARg1 K132A/R137A, NR concentration 270 nM)
Procedure, shortened: as §1

[5] = test system: PPARg homodimer (NR concentration 180 nM)
Procedure, shortened: as §1

[6] = test system: PXR:RXRa (NR concentration 270 nM, RXRa partner concentration 90 nM)
Procedure, shortened: as §1

[7] = test system: PXR homodimer (NR concentration 270 nM)
Procedure, shortened: as §1

[8] = test system: RARa:RXR (NR concentration 270 nM, RXRa partner concentration 90 nM)
Procedure, shortened: as §1

[9] = test system: RARa homodimer (NR concentration 270 nM)
Procedure, shortened: as §1

[10] = test system: RARb:RXRa (NR concentration 270 nM, RXRa partner concentration 90 nM)
Procedure, shortened: as §1

[11] = test system: RARb homodimer (NR concentration 270 nM)
Procedure, shortened: as §1

[12] = test system: RARg:RXRa (NR concentration 270 nM, RXRa partner concentration 90 nM)
Procedure, shortened: as §1

[13] = test system: RARg homodimer (NR concentration 270 nM)
Procedure, shortened: as §1

[14] = test system: RXRa DBDmut IVT, anti-RXR (DBD mutation: RXRa K156A/R161A, NR concentration 90 nM)
Procedure, shortened: as §1

[15] = test system: RXRa homodimer (NR concentration 180 nM)
Procedure, shortened: as §1

[16] = test system: THRa:RXRa (NR concentration 90 nM, RXRa partner concentration 90 nM)
Procedure, shortened: as §1

[17] = test system: THRa homodimer (NR concentration 90 nM)
Procedure, shortened: as §1

[18] = test system: VDR homodimer (NR concentration 270 nM)
Procedure, shortened: as §1

| Sequence | PBM binding z-score [1] | PBM binding z-score [2] | PBM binding z-score [3] | PBM binding z-score [4] | PBM binding z-score [5] | PBM binding z-score [6] | PBM binding z-score [7] | PBM binding z-score [8] | PBM binding z-score [9] | PBM binding z-score [10] | PBM binding z-score [11] | PBM binding z-score [12] | PBM binding z-score [13] | PBM binding z-score [14] | PBM binding z-score [15] | PBM binding z-score [16] | PBM binding z-score [17] | PBM binding z-score [18] |
| --- | --- | --- | --- | --- | --- | --- | --- | --- | --- | --- | --- | --- | --- | --- | --- | --- | --- | --- |
| GGAACGAAGGCATTCGAGTTGATAGCATGGCGAT | -0.318 | -0.69 | -0.596 | -0.862 | -1.41 | -0.315 | -0.602 | -0.623 | -0.628 | -0.659 | -0.976 | -0.479 | -0.164 | -0.552 | -0.562 | 0.655 | -1.68 | -0.0499 |
| GGAACGAGGGCATTCGAGTTGATAGAATGGCGAT | 2.73 | 1.93 | -0.165 | -0.814 | -0.265 | 3.87 | 1.31 | 0.709 | -0.629 | 1.69 | 0.53 | 1.01 | 1.5 | 2.88 | 0.761 | 3.35 | -0.605 | 3.02 |
| ACAGACAGGTGATGATGGTAACTCAGGCTATCAT | -0.209 | 0.395 | -0.375 | 0.608 | 0.0138 | 0.234 | 0.57 | 0.211 | 0.598 | 0.146 | 0.184 | 0.343 | 0.369 | -0.173 | 0.335 | 0.48 | 0.015 | 0.157 |
| GCTAGTTGGTCAGTAAAAGGGCACACACCGGTCG | 0.062 | 0.821 | 0.0138 | -0.25 | 1.05 | 0.368 | 0.0129 | 0.889 | 0.252 | 1.72 | 2.59 | 1.6 | 1.32 | -0.382 | 0.632 | 0.395 | -0.0299 | 0.271 |
| AGAATGAGGTTATTAAGATCAGGTAATTGCGGTC | 3.34 | 2.83 | 0.665 | 0.745 | 1.17 | 1.48 | 0.904 | 1.51 | 0.41 | 1.37 | 1.14 | 1.13 | 0.895 | 1.8 | 1.87 | 2.5 | 1.2 | 1.13 |
| CCTGACGGGTCACTCCAGGTTATAGCATCGGAGT | 1.01 | 2.14 | -0.43 | -0.483 | 1.81 | 4.64 | 0.176 | 3.34 | -0.12 | 3.31 | 2.89 | 3.82 | 3.7 | 1.04 | 3.59 | 5.04 | 0.311 | 1.27 |
| CGAACTAGGTCAGAACAGGTCAGTGAAGGATGAT | 7.05 | 7.16 | 1.14 | 1.73 | 1.66 | 3.32 | 0.18 | 2.3 | 0.424 | 3.57 | 3.88 | 3.47 | 4.34 | 1.03 | 2.22 | 4.08 | 0.526 | 0.955 |
| CCCACTGGGGCATAAGGTTACCATAAGCCAGCCC | 3.37 | 4.87 | -0.75 | -0.412 | 0.0588 | 0.0928 | -0.684 | 1.07 | -0.44 | 1.46 | 1.49 | 1.56 | 1.09 | -1.4 | 1.07 | 1.92 | 1.01 | -0.364 |
| GGAACGAGGGCAAGTTGATGGCAGAGTTTGATGG | 3.55 | 2.56 | -0.155 | -0.96 | 0.499 | 0.948 | 0.748 | 0.523 | -0.279 | 2.47 | 1.59 | 1.66 | 1.92 | 2.1 | 1.05 | 1.34 | 0.188 | 1.5 |
| CTCGAAAGGTCGGTTGGGGTGAGTATACGGATAA | 0.404 | 1.47 | 0.0444 | 1.01 | 1.6 | 3.44 | 0.962 | 2.76 | 0.684 | 3.31 | 2.88 | 3 | 2.42 | 1.18 | 2.69 | 4.95 | 1.86 | 1.55 |
| TCTAGTTGGTCACGGACGTCACACACGACGGGTA | 2.14 | 1.94 | 1.1 | 1.25 | 0.55 | 0.245 | 0.184 | 0.485 | 0.469 | 1.57 | 1.04 | 1.2 | 1.55 | 0.677 | 0.866 | 0.233 | -0.0119 | 0.188 |
| TGAATGAGGTTATAAGATCAGGGACCGTTGCAAA | 1.22 | 1.99 | 0.832 | -0.0564 | 0.812 | 0.874 | 0.0306 | 1.43 | -0.64 | 1.33 | 0.518 | 1.43 | 0.648 | 0.574 | 1.83 | 1.75 | 0.103 | 0.401 |
| GCTAGCATGCCATTTGGGTCACTCAATGACGGGC | 0.671 | 1.3 | 0.0302 | -0.739 | -0.305 | 0.247 | -0.745 | 0.851 | -0.41 | 1 | 1.77 | 0.756 | 0.805 | -0.283 | 0.99 | 1.69 | 0.874 | 0.0275 |
| CAAACTAGGTCAAGGCCAAAGTCGGTTTGTGCCA | 8.27 | 8.75 | 3.6 | 3.41 | 3.12 | 1.8 | -0.0922 | 2.28 | -0.0524 | 4.25 | 3.53 | 3.91 | 4.51 | 1.81 | 2.77 | 2.91 | 1.39 | 1.22 |
| TCTCGGAGGACACGAAGGTCAGAGATTTCCAGAG | 1.66 | 1.24 | -0.127 | -0.972 | 1.21 | 1.86 | 1.02 | 2.11 | -0.144 | 3.4 | 3.84 | 3.05 | 4.12 | 0.78 | 1.99 | 2.92 | 1.1 | 1.7 |
